# TbREL1 primary – TbREL1 inhibition, primary screen; TbREL1 RNA ligation, FRET fluorescence; inhibition, % at 9.66 µM; 89,000 tested, 0.49% active; AID 1117264;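 active means inhibition above the mean inhibition across all screened compounds plus 3 SD, cut at about 11% in these data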;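 further: 0% = plate median of test wells and 100% = NSC42067 control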
# Target sequence (P86926 whole entry, looked up): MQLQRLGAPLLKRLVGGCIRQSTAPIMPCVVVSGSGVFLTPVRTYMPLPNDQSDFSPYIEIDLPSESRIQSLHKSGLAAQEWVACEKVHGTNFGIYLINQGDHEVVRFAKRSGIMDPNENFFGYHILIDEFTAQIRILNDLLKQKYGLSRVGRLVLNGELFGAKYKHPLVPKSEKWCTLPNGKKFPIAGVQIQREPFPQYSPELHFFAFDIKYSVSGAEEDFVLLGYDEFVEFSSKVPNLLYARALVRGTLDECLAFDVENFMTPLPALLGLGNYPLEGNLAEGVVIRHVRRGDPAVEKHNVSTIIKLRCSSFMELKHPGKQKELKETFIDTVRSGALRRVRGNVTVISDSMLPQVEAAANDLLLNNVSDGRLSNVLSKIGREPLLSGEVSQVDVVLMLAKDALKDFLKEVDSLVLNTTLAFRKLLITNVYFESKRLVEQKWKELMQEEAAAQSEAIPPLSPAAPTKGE
# TbREL1 confirm – TbREL1 inhibition, confirmation | TbREL1 RNA ligation, FRET fluorescence | inhibition, % at 9.66 µM | AID 1117282 | 390 tested, 37% active | shares compounds with TbREL1 primary;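 active means mean inhibition across replicates above a set limit taken from the earlier primary screen, cut at about 11% in these data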;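 further: 0% = REL1 with substrate and DMSO and 100% = REL1 plus control inhibitor NSC42067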
# Starred values were filed as active, the others as inactive. Shown is part of a subset that was picked to be rich in hits.
SMILES,TbREL1 primary,others
CC(C)(C)c1cccc(N/C(=C\C(=O)c2ccccc2)c2ccccc2)c1,0,
COc1ccc(C2Nc3ccccc3C(=O)N2Cc2ccc(C)o2)cc1COc1c(C)cccc1C (centres undefined),2,
COc1ccccc1-c1ccc2c(c1)C(C)(Cc1cc(Cl)ccc1C(F)(F)F)C(=O)N2 (centres undefined),17*,TbREL1 confirm=7
C=CCN(c1ccccc1)S(=O)(=O)c1cccc(C(=O)NC2CCC(O)CC2)c1 (centres undefined),-2,
CC(=O)Nc1ccc(S(=O)(=O)N(C)c2ccc(OCC(=O)NCCc3ccccc3F)cc2)cc1,-1,
O=C(NCc1ccccc1CN1CCCC1)C1CCN(C(=O)c2ccc(Cl)cc2)CC1,2,
Cc1ccc2nc(-c3ccc(NC(=O)CSc4nnc(-c5cccc(Cl)c5)n4Cc4ccco4)cc3)sc2c1,2,
C[C@@H]1CN([C@H](C)CO)C(=O)c2cc(NC(=O)Nc3ccccc3)ccc2O[C@@H](C)CCCCO[C@H]1CN(C)S(=O)(=O)c1ccc(F)cc1,-3,
COC(=O)C1=C(C)N(Cc2ccc(C(F)(F)F)cc2)C(=NCc2ccc(C(F)(F)F)cc2)NC1c1ccccc1C(F)(F)F (centres undefined),17*,TbREL1 confirm=24*
NC(=O)C1=CN([C@@H]2O[C@H](COP(=O)(O)OP(=O)(O)OC[C@H]3O[C@@H](n4cnc5c(N)ncnc54)[C@H](O)[C@@H]3O)[C@@H](O)[C@H]2O)C=CC1,7,
CC1(C(=O)NCc2ccc(F)c(F)c2)Cc2c(-c3cccc(C(N)=O)c3)ccnc2O1 (centres undefined),-6,
COC(=O)C(CC(=O)c1ccccc1)CC(=O)c1ccccc1,2,
COC(=O)CNC(=O)[C@H](Cc1ccccc1)NC1(C(=O)NCCc2c[nH]c3ccccc23)CCCCC1,-11,
Cc1nc(C)c(C(=O)OCC(=O)Nc2ccc(C)c(C)c2)s1,-3,
CC(=O)NC(C)(c1ccccc1)c1nc(-c2cccc(C#N)c2)cs1 (centres undefined),0,
CSCCCNC(=O)Cn1nc(Cc2ccncc2)c2ccccc2c1=O,-4,
CC(c1ccccc1)n1cc(C(=O)N2CCCN(Cc3ccccc3)CC2)nn1 (centres undefined),-3,
c1ccc(-c2nnc3n2N=C(c2ccc4ccccc4c2)CS3)nc1,6,
NS(=O)(=O)c1cccc(NC(=O)CCc2ccc(S(=O)(=O)N3CCOCC3)cc2)c1,4,
CC(NCC(=O)Nc1ccccc1C(=O)NC1CC1)c1ccc(S(N)(=O)=O)cc1 (centres undefined),17*,TbREL1 confirm=6
CCCN(C(=O)CCc1cn(CCC)c2ccccc12)c1ccc(Oc2cccnc2)cc1,-6,
O=C(O)c1ccc([N+](=O)[O-])cc1,2,
N#Cc1cccc(OCCCN2CCC(C(O)(c3ccccc3)c3ccccc3)CC2)c1,15*,TbREL1 confirm=7
CCN(CC)c1ccc(C=Nn2c(C)nnc2C)cc1,-2,
CCN(C(=O)CSc1nnc(-c2cccnc2)n1Cc1ccco1)c1ccccc1C,-3,
SMILES,TbREL1 primary,others
NC1=NS(=O)(=O)Nc2ccccc21,-3,
COc1ccccc1C(CC(=O)c1ccccc1)C(=O)c1ccccc1 (centres undefined),11*,TbREL1 confirm=-1
Oc1ccc(CCc2c(F)cccc2F)c2cccnc12,-7,
COc1ccc2nc(C)cc(Nc3ccccc3O)c2c1,2,
CCCCOCCCNC(=O)C[C@H]1C[C@@]2(C(=O)OC)C(=C[C@H](C(C)(C)C)O[C@@H]2C)N(Cc2ccc(Cl)cc2Cl)C1=O,3,
C#CCOCCOCCOCCNc1nc(N2CCOCC2)nc(N2CCN(C(=O)[C@H](CCCCN)n3cc(CCC(=O)O)nn3)CC2)n1,1,
CCCN(CC1CC1)c1c2c(nc3ncnn13)CCCC2,1,
Cc1ccccc1NC(=O)CCS(=O)(=O)c1ccccc1,0,
Oc1ccc(CNc2ccccc2F)c2cccnc12,1,
O=C(CSc1nnc(-c2ccncc2)n1-c1ccc(Br)cc1)c1ccccc1,2,
O=C(CSc1nc2ncccc2[nH]1)N1CCOCC1,1,
CCOc1cccc(=O)c2c(C)n(-c3ccc(C(=O)O)cc3)c(C)c12,46*,TbREL1 confirm=11*
CN(C)c1ccc(C(=O)NC2CCCCN(Cc3ccc(Cl)cc3)C2=O)cc1 (centres undefined),-9,
COc1ccc(Br)c(Cn2c(C)c(C(=O)NCCC#N)sc2=O)c1,-1,
COc1cc2c(cc1NC(=O)CSc1nnc(-c3ccccn3)n1-c1ccccc1)oc1ccccc12,8,
COc1ccc(S(=O)(=O)N(C)C[C@H]2Oc3ccc(NS(=O)(=O)c4cn(C)cn4)cc3C(=O)N([C@H](C)CO)C[C@@H]2C)cc1,3,
Cc1ccc2c(n1)sc1c(-c3ccc(Br)cc3)c(C#N)c(N)nc12,-1,
COC(=O)c1cnn2c(C)c(Cc3cccc(F)c3)c(C)nc12,16*,TbREL1 confirm=2
COCCn1c(=S)[nH]c2cc(C(=O)NCCc3ccccc3)ccc2c1=O,-6,
CCc1ccc(NC(=O)C[n+]2cc(-c3ccc(C)cc3)n3c2CCC3)cc1,13*,TbREL1 confirm=14*
O=C(Nc1ccc2ccccc2c1)C1CC2CCC1C2 (centres undefined),1,
CCc1nc2ccc(C(=O)N(C)Cc3ccccc3)cn2c1N(CC)CCN(C)C,-2,
O=C(NCC(c1ccccc1)c1ccccc1)[C@H](Cc1ccccc1)NC1(C(=O)NC2CCCCC2)CCC1,-3,
C/C(=N\NC(=O)C1CC1)c1ccc(OC(F)F)cc1,16*,TbREL1 confirm=4
COC(=O)C1=C(C)N(Cc2ccc(C(F)(F)F)cc2)C(=NCc2ccc(OC)cc2)NC1c1ccccc1C(F)(F)F (centres undefined),17*,TbREL1 confirm=14*
SMILES,TbREL1 primary,others
CSc1ccccc1NC(=O)CCc1ccccc1,-3,
C/C(=N\NC(=O)CNc1cccc(C)c1)c1ccc(Br)s1,-1,
COc1ccc(C(C(=O)N(C)C2CCCC2)N(Cc2ccc(F)cc2)C(=O)c2cc(C)[nH]n2)cc1OC (centres undefined),4,
COC(=O)CSc1nnc(-c2n[nH]c3c2CCC3)n1N,-3,
CCOc1ccc(-n2c(SCC(=O)Nc3cccc4ccccc34)nnc2-c2ccco2)cc1,-1,
CC1CCN(c2ccc(C(=O)O)cc2NS(=O)(=O)c2ccccc2)CC1,8,
COC1=CC(=O)c2nc(Cl)ccc2C1=O,20*,TbREL1 confirm=30*
COC(=O)C1=C(C)N(Cc2ccc(C(F)(F)F)cc2)C(=NCc2cccc(C(F)(F)F)c2)NC1c1ccccc1C(F)(F)F (centres undefined),20*,TbREL1 confirm=25*
O=C(CN(CCc1ccccc1)S(=O)(=O)c1ccc(F)cc1)N1CCOCC1,1,
CCc1c2c3n4c1CCC[C@@H]4C[C@@H]3O[Si](C(C)C)(C(C)C)OC(C)C2=O (some centres undefined),1,
CC(C)c1csc2nc3n(c(=O)c12)CCCCC3,5,

# Compound activity (PubChem BioAssay)
